Screens from PubChem.
Most compounds without a hit are left out; they make up all but 7.4% or so of the library.
Rab9 promoter act: qHTS Assay for Rab9 Promoter Activators; Huh7 Rab9 promoter-luciferase reporter, luminescence, 24 h; Potency, µM (series often up to 9.22 µM), without a hit: top-dose activation, negative = inhibition, hits mostly activators; actives 2.8% (n = 320,000); AID 485297, 2010; also: % of control where 0% means no effect; nearly all actives have a fitted effect of over 60% in size
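Huh7 cells stably carrying Rab9 promoter–luciferase reporter, plated 1500 cells/well, compound added after 2 h and incubated 24 h at 37 °C; luciferase luminescence then read after 10 min with detection reagent.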
FLuc modulator: qHTS profiling assay for firefly luciferase inhibitor/activator using purifed enzyme and Km concentrations of substrates (counterscreen for miR-21 project); Luciferin 4-monooxygenase (Photinus pyralis), P08659; actives 6.9% (n = 360,000); purified FLuc, Km substrates, luminescence inhibition; Potency, µM (top dose mostly 57.5 µM), inactives show at the top dose activity change, negative = inhibition, hits mostly inhibitors;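 also: plate controls were vehicle for no effect and reference inhibitor for full effect; nearly all actives have a fitted effect of over 55% in size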
Target sequence (P08659 whole entry, looked up): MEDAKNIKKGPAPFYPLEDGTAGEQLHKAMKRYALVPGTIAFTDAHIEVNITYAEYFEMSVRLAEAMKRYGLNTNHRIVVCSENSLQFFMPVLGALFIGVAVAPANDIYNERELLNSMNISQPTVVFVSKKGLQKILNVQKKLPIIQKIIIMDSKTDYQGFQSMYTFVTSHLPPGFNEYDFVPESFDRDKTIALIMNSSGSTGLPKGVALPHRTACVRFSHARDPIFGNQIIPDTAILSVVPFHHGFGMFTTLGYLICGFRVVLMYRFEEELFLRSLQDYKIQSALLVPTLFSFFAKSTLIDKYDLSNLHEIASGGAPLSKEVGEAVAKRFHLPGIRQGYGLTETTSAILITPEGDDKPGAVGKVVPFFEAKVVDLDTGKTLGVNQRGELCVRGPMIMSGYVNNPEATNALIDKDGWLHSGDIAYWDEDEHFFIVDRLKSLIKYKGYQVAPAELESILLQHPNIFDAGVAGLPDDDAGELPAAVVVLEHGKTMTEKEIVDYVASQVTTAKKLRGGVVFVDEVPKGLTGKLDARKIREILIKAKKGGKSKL
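Purified P. pyralis luciferase (10nM final) with 10uM D-luciferin and 10uM ATP (Km levels) in 50mM Tris acetate pH 7.5, 10mM Mg acetate, 0.01% Tween-20, 0.05% BSA; qHTS 6-point titration, ~60 µM downward; luminescence read.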
SMN2 splice up: qHTS Assay for Enhancers of SMN2 Splice Variant Expression. HEK293 SMN2-luciferase splicing reporter, luminescence, 30-36 h. Potency, µM (doses to about 46.1 µM), without a hit: top-dose activity change, positive = activation, hits mostly activators. actives 2.8% (n = 210,000). AID 1458, 2008; also: % of control where 0% means no effect; nearly all actives have a fitted effect of over 55% in size
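HEK293 cells carry an SMN2 […]–luciferase reporter in which exon 7 inclusion puts luciferase in frame. Cells were plated 10-12 h before compound addition, then incubated 30-36 h at 37C. ONE-Glo luminescence was read; sodium butyrate at 4.5 mM final served as control.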
ELG1 genotoxic: qHTS screen for small molecules that induce genotoxicity in human embryonic kidney (HEK293T) cells expressing luciferase-tagged ELG1; HEK293T ELG1-luciferase reporter, luminescence, 16 h; Potency, µM (highest dose often 46 µM), for the others: at the top dose activity change, positive = activation, hits mostly activators; actives 1.3% (n = 330,000); AID 504466, 2011; also: % of control where 0% means no effect; nearly all actives have a fitted effect of over 60% in size
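HEK293T cells expressing luciferase-tagged ELG1 were exposed to compound or DMSO vehicle for 16 hr at 37 °C and 5% CO2. Luciferase activity was then measured with ONE-Glo after 30 min at room temperature.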
NPC1 prom act: qHTS Assay for NPC1 Promoter Activators; Huh7 NPC1 promoter luciferase reporter, 24 h; Potency, µM (top dose mostly 9.22 µM), for the others: at the highest dose activation, most hits filed as activators; actives 2.4% (n = 320,000); also: % of control where 0% means no effect; nearly all actives have a fitted effect of over 60% in size
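Luciferase expression driven by the NPC1 promoter was measured in stably transfected Huh7 cells after a 24 h compound incubation, using a luciferase reagent and a luminescence read.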
p53 reactivation: qHTS assay for re-activators of p53 using a Luc reporter. H1299 p53-A138V BP100-luciferase reporter, luminescence, 24 h. Potency, µM (titrated, usually from 92.2 µM), for inactives: at the highest dose activity change, positive = activation, actives largely listed as activators. actives 0.063% (n = 320,000). AID 504706, 2011; also: % of control where 0% means no effect; nearly all actives have a fitted effect of over 45% in size
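H1299 (p53-null), stable ts p53-A138V + BP100-Luc; 1000 cells/well, Opti-MEM/10% FBS; cpd 4 pt, 1:5; 24 h, 37 deg C, 5% CO2; detection reagent 10 min RT; luminescence.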
Active calls of the source: *; ? = inconclusive; . = no result shown; [ ] = remark or other dose. Calls follow the shape of the dose curve; as a rule, active = well fitted curve in the direction sought with a large enough effect; inconclusive = small, poorly fitted or top-dose-only effect, or another doubt; inactive = no such curve, though single readings can be large; an effect the other way counts as inactive or inconclusive. Potency is read from the fitted curve at half-maximal effect.

SMILES	Rab9 promoter act	FLuc modulator	SMN2 splice up	ELG1 genotoxic	NPC1 prom act	p53 reactivation
CCOc1ccc(NC(=O)c2cc(S(=O)(=O)N3CCC(C)CC3)cn2C)cc1	.	2.1%	.	.	.	.
S=C(N=Nc1ccccc1)NNc1ccccc1	-1.0%	19µM*	?	14.8%	-2.0%	?
Cc1cccc(C)c1NC(=O)c1cn(-c2ccccc2)nc1-c1ccccc1	-3.0%	?	-12.4%	-0.3%	-9.2%	15.0%
CC(=O)Nc1ccc(S(=O)(=O)Nc2cccc(-c3cn4c(n3)SCC4)c2)cc1	-9.3%	3.6%	-30.2%	0.4%	0.8%	0.7%
CC1CC1C(=O)OCC(=O)NCc1ccccc1Cl (centres undefined)	15.4%	-15.8%	18.9%	-0.3%	-0.4%	3.5%
COc1ccc(NC(=O)c2ccc3nccnc3c2)cc1	2µM*	26.9µM*	12.6µM*	?	3.98µM*	?
O=C(Nc1ccccc1Cl)C1CC(=O)n2c(nc3ccccc32)N1 (centres undefined)	-7.3%	-0.9%	3.3%	?	-7.4%	-3.8%
O=C(NC1CC1)c1ccc2c(Cl)c3c(nc2c1)CCCC3	-5.3%	13.5µM*	-19.4%	0.0%	0.1%	?
Cc1ccc2oc(-c3cccc(NC(=S)NC(=O)/C=C/c4ccco4)c3)nc2c1	?	15.1µM*	-29.0%	15.0%	28.8%	9.4%
COC(=O)[C@@]1(Cc2ccc(OC)cc2)[C@H]2c3cc(C(=O)N(C)C)n(Cc4ccccn4)c3C[C@H]2CN1C(=O)c1ccccc1	.	.	-2.3%	.	.	.
Cc1nc(N)sc1N=Nc1ccc(Br)cc1	1.26µM*	4.26µM*	?	?	2.24µM*	?
Cc1ccc(-c2nnc(Nc3ccc(O)cc3)c3ccccc23)cc1S(=O)(=O)N1CCN(C)CC1	.	-2.7%	-7.7%	.	.	.
COc1ccc(C)c2sc(=NC(=O)c3ccccc3)n(C)c12	2.82µM*	2.13µM*	11.2µM*	6.51µM*	?	8.3%
C[C@@]1(CO)[C@H](O)CC[C@]2(C)[C@@H]1CC[C@H]1C[C@H]3C[C@]12CC[C@]3(O)COC(=O)CN	.	.	-11.5%[9.22 µM]	.	.	.
N#C/C(=C\Nc1ccc2c(c1)OCCO2)c1nc(-c2ccccc2)cs1	-12.4%	2.9%	-15.0%	?	0.0%	3.2%
Cc1ccc(-c2nn3c(-c4ccccc4C)nnc3c3ccccc23)cc1	.	-4.3%	3.6%	.	.	.
CCOC(=O)c1cc(C(=O)Nc2cccc(C)c2)nn1C	1.41µM*	4.78µM*	12.6µM*	?	1.58µM*	12.4%
COCC(C)n1c(SCC(=O)NC(=O)NC2CCCC2)nc2ccccc2c1=O (centres undefined)	-4.8%	4.2%	.	-1.4%	17.5%	?
CCC(C)Oc1ccc(C(=O)Nc2ccc(CN3CCOCC3)cc2)cc1 (centres undefined)	-9.5%	15.1µM*	.	-2.4%	-5.5%	6.4%
Cc1ccc(CSc2n[nH]c(N)n2)cc1	-1.4%	2.3%	.	2.5%	0.2%	5.9%
N#C/C(=C\c1ccc(N2CCOCC2)o1)C(=O)NCCc1ccccc1	17.1%	26.9µM*	15.8%	0.2%	-1.2%	-2.2%
Cc1cccc(-n2ccc(=O)c(C(=O)Nc3ccc(S(=O)(=O)N4CCOCC4)cc3)n2)c1	-7.4%	1.3%	.	-10.0%	2.3%	-1.8%
COc1ccc(Nc2ccnc(Nc3ccc(OC)cc3)n2)cc1	?	7.57µM*	15.3%	-4.5%	?	23.6%
O=C(COc1ccccc1)Nc1cccc(S(=O)(=O)N2CCCC2)c1	4.5%	-1.1%	.	-3.3%	7.1%	5.7%
O=C(CCc1nnc2ccc(NCc3ccccc3Cl)nn12)NC1CCCCC1	-4.3%	5.1%	.	4.1%	2.3%	0.9%
SMILES	Rab9 promoter act	FLuc modulator	SMN2 splice up	ELG1 genotoxic	NPC1 prom act	p53 reactivation
CCn1c(SCC(=O)Nc2ccc(C(C)=O)cc2)nc2c([nH]c3ccccc32)c1=O	19.3%	3.5%	.	16.4µM*	-0.9%	10.9%
CC(C)N1CCN(c2ccc(OC[C@@H]3CO[C@@](Cn4cncn4)(c4ccc(Cl)cc4Cl)O3)cc2)CC1	.	.	-10.6%[20.6 µM]	.	.	.
O=C(O)c1ccccc1C(=O)Nc1ccc(Oc2ccc3ccccc3c2)cc1	-3.0%	26.9µM*	.	2.6%	-2.8%	2.6%
COC(C[C@@H]1O[C@@H]1[C@H](O)[C@@H](C)OCc1ccccc1)OC	-0.1%	1.8%	.	5.1%	-2.3%	.
Cc1ccc(NC(=O)CSc2nc(N)c3cc4c(nc3n2)CCCC4)cc1	14.9%	2.13µM*	3.5%	1.4%	16.6%	14.8%
CCCCOc1ccc(-c2cnc3ccccc3n2)cc1	0.447µM*	0.426µM*	1.41µM*	?	0.398µM*	?
Cc1cc(C)nc(SCc2csc(-c3ccccc3)n2)n1	1.41µM*	3.38µM*	5.01µM*	4.61µM*	2.51µM*	?
COc1ccc(NC(=O)c2ccc3c(c2)N(C)CCS3)cc1	3.98µM*	3.38µM*	.	?	2µM*	.
Cc1cc(Br)ccc1NC(=O)CN(C)C(=O)c1ccc2ccccc2n1	2.1%	?	.	7.8%	1.1%	?
Cc1ccc(-c2csc(/C(C#N)=C(\O)CCl)n2)cc1	?	10.7µM*	-4.4%	16.5%	22.7%	7.0%
CCOC(=O)/C(=N\Nc1ncnc2ccccc12)c1ccc(C)cc1	?	12µM*	.	?	?	?
C/C(=N/OC(=O)c1ccccc1)c1oc(C)nc1C	1.4%	12µM*	.	2.3%	1.4%	-1.8%
CCOC(=O)c1ccc(NC(=O)CSc2nnc(-c3ccncc3)n2-c2ccccc2)cc1	.	-1.7%	.	.	.	.
CCc1nnc(NC(=O)c2ccc3ccccc3n2)s1	2.51µM*	13.5µM*	2.82µM*	-15.2%	?	28.9%
CC(C)(C)c1csc(NC(=O)CS(=O)(=O)c2ccccc2)n1	28.6%	?	.	?	22.7%	22.9%
O=[N+]([O-])c1ccc(N/N=C/c2cn(-c3ccccc3)nc2-c2ccccc2)cc1	28.8%	2.69µM*	-26.3%	?	20.5%	-0.3%
CCOC(=O)Cn1cnc2c(cnn2-c2ccc(C)c(C)c2)c1=O	.	21.3µM*	24.7%	.	.	.
O=C(O)c1ccc2c(c1)C(=O)N([C@H](Cc1c3ccccc3cc3ccccc13)C(=O)O)C2=O	-3.1%	0.2%	.	.	-6.9%	.
CCN(CC)S(=O)(=O)c1ccc2c(c1)N(CC(=O)NCCCN1CCN(c3cc(Cl)ccc3C)CC1)C(=O)CO2	.	4.3%	-10.2%	.	.	.
COc1ccc2c(c1)O[C@@H](c1cccc(C(F)(F)F)c1)[C@H](OC(=O)NCc1ccco1)C2=O	.	.	1.3%	.	.	.
COc1ccc(N2CC(NC(=O)Cc3cccs3)CC2=O)cc1 (centres undefined)	.	-0.7%	.	.	.	.
CCCOc1ccc(-c2nc3ccccc3c(=O)o2)cc1	.	0.675µM*	15.8µM*	.	.	.
